# Data reported in paper PMC7862700, “An all-to-all approach to the identification of sequence-specific readers for epigenetic DNA modifications on cytosine”.
# Experiments:
# Experiment in all cases: DAPPL (digital affinity profiling via proximity ligation, sequencing); 10 mM Tris-HCl pH 7.5, 50 mM NaCl, 1 mM DTT, 4% glycerol, room temperature, 30 min; GST-TFs on glutathione beads, 16-mer random dsDNA library, 0.1% formaldehyde crosslink after washing; high values mean tight binding
# Conditions in all cases: protein: recombinant; tags: N-terminal GST; dsDNA, one strand shown
# FLI1 = target: T1, FLI1 (Homo sapiens, UniProt Q01543 1-452)
# T1 sequence: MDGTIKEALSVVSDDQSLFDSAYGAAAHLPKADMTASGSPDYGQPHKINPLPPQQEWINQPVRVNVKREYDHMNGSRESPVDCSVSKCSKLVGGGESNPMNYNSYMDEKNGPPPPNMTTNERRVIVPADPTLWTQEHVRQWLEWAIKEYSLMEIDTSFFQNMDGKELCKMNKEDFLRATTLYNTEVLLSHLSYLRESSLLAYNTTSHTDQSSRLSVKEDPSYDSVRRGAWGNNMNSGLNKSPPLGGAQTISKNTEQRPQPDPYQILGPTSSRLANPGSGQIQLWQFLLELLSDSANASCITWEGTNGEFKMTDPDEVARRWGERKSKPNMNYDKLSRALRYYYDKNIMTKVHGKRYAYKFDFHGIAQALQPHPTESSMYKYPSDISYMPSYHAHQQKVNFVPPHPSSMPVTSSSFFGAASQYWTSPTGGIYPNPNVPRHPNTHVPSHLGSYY
# Outline: (§1)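 Yeast served to express human transcription factors as GST fusions, which were then captured on glutathione beads and labelled with DNA barcodes. Pooled with a tag-only sample, they were incubated with 200 nmole of a 16-mer random double-stranded DNA library for 30 min at room temperature in Tris/NaCl/DTT/glycerol buffer, washed, crosslinked with 0.1% formaldehyde, ligated by proximity, amplified by PCR and sequenced. Dividing each hexamer's read frequency for a factor by its frequency for the tag-only sample gives the binding signal.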
# ELK1 = target: T2, ELK1 (Homo sapiens, UniProt P19419 1-428)
# T2 sequence: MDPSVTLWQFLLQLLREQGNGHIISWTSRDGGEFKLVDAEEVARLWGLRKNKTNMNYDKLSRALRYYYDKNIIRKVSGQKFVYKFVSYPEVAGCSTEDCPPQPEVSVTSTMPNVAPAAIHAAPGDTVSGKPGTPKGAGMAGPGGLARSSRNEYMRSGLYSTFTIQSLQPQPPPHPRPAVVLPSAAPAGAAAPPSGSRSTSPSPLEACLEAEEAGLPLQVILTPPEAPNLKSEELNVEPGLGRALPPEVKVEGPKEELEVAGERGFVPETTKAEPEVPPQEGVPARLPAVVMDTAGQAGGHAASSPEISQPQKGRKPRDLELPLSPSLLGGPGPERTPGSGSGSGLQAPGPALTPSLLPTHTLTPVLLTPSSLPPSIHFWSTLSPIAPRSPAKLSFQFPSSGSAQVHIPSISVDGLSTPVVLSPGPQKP
# Outline: as §1
# GABPA = target: T3, GABPA (Homo sapiens, UniProt Q06546 1-454)
# T3 sequence: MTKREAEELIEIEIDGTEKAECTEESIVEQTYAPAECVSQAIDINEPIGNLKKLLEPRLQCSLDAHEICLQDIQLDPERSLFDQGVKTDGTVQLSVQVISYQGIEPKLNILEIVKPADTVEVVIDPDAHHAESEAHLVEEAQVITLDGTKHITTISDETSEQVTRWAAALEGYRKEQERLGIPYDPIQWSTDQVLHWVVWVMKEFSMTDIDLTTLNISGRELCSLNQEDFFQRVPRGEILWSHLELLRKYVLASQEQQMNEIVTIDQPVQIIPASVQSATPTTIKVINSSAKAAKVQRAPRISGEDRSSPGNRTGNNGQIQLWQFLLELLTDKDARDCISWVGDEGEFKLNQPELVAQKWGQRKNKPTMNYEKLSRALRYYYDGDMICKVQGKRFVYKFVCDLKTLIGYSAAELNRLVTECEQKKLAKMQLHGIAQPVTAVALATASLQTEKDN
# Outline: as §1
# ERG = target: T4, ERG (Homo sapiens, UniProt P11308 1-479)
# T4 sequence: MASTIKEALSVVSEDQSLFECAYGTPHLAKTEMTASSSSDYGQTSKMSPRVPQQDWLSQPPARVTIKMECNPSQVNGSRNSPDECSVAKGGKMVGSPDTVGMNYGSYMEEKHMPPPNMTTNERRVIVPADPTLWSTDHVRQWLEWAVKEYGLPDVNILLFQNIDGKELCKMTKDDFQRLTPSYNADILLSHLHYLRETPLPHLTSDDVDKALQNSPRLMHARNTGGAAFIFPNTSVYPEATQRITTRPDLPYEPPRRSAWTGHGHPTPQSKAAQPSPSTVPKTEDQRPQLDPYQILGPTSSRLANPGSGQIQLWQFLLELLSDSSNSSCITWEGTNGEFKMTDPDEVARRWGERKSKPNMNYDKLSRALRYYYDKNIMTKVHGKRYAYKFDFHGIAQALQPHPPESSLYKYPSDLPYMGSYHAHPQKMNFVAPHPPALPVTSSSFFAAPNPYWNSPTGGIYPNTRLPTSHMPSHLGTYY
# Outline: as §1
# ELF1 = ELF1 (Homo sapiens, UniProt P32519 1-619)
# ELF1, sequence (P32519 whole entry): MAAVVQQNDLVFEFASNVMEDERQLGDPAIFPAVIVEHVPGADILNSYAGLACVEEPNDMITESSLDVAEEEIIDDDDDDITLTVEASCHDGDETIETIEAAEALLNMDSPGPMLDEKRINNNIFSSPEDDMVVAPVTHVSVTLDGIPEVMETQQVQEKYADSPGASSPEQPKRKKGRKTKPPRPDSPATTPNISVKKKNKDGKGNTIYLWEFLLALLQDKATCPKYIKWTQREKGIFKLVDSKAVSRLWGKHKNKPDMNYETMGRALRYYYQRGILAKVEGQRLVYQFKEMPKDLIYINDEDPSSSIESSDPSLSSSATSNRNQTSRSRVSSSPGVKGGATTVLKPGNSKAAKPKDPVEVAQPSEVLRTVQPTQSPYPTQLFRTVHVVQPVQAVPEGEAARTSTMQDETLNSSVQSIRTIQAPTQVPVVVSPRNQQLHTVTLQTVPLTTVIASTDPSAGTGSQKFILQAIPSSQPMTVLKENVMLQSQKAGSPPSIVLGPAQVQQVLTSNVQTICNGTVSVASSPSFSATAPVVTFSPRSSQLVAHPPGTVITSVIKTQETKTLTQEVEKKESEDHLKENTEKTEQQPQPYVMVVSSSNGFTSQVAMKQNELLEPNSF
# Outline: as §1
# EHF = target: T5, EHF (Homo sapiens, UniProt Q9NZC4 1-300)
# T5 sequence: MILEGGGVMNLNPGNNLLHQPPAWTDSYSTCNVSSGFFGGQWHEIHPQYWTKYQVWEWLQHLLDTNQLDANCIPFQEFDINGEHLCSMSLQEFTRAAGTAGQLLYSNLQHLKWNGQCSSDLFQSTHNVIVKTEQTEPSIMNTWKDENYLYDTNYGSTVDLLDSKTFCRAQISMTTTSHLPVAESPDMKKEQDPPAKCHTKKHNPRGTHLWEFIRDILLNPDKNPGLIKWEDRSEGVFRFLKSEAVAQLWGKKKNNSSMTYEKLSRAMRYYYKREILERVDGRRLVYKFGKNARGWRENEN
# Outline: as §1
# SPI1 = SPI1 (Homo sapiens, UniProt P17947 1-270)
# Outline: as §1
# SPIB = SPIB (Homo sapiens, UniProt Q01892 1-262)
# SPIB, sequence (Q01892 whole entry): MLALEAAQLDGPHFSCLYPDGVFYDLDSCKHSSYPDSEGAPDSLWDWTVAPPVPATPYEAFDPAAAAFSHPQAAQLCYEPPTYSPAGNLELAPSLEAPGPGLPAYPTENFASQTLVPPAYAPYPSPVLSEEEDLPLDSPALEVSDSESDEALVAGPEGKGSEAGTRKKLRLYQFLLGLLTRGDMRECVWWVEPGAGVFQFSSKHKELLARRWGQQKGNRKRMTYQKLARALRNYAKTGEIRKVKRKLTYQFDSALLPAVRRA
# Outline: as §1
# ELK3 = target: T6, ELK3 (Homo sapiens, UniProt P41970 1-407)
# T6 sequence: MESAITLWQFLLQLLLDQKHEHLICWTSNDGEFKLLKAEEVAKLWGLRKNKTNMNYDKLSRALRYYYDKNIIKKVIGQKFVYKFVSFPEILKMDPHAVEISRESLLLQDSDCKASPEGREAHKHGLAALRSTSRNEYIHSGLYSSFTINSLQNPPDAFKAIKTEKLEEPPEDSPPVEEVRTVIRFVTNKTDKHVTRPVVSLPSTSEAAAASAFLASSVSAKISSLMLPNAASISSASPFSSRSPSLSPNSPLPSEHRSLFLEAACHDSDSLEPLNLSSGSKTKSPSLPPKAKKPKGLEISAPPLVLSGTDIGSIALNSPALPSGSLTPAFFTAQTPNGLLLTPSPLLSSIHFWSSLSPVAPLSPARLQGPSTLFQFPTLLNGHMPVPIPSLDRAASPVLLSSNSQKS
# Outline: as §1
sequence,measurement,setting,value
ATAACT,binding signal,FLI1,"1.23 fold enrichment (6-mer frequency, TF over GST control)"
same,binding signal,ELK1,"1.21 fold enrichment (6-mer frequency, TF over GST control)"
same,binding signal,GABPA,"1.29 fold enrichment (6-mer frequency, TF over GST control)"
same,binding signal,ERG,"1.22 fold enrichment (6-mer frequency, TF over GST control)"
same,binding signal,ELF1,"1.32 fold enrichment (6-mer frequency, TF over GST control)"
same,binding signal,EHF,"1.24 fold enrichment (6-mer frequency, TF over GST control)"
same,binding signal,SPI1,"1.22 fold enrichment (6-mer frequency, TF over GST control)"
same,binding signal,SPIB,"1.36 fold enrichment (6-mer frequency, TF over GST control)"
same,binding signal,ELK3,"1.22 fold enrichment (6-mer frequency, TF over GST control)"
